# Results taken from paper PMC12820563, “FoxP3 forms a head-to-head dimer in vivo and stabilizes its multimerization on adjacent microsatellites”.
# In all, about 16,000 sequences were measured (“rpm ratio (pull-down/input)”: median about 0.94, highest 2% from about 1.7 on). The entries come from a sample that favours the highest values as a whole.
# Biological target: T1, MBP-FoxP1dN (Mus musculus, UniProt P58462 326-579)
# T1 sequence: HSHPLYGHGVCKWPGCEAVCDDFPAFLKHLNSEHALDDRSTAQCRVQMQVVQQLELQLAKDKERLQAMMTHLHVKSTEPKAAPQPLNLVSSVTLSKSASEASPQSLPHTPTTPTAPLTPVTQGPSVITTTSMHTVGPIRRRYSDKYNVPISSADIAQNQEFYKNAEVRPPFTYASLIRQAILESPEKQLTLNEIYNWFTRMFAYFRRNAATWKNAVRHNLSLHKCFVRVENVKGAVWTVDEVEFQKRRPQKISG
# Assay: PD-seq (MBP pull-down with sequencing); 20 mM Tris-HCl pH 7.5, 100 mM NaCl, 1.5 mM MgCl2, 0.4 uM protein, 0.1 uM dsDNA library, 30 min, room temperature, amylose pull-down; high values mean tight binding
# Conditions: protein: recombinant; tags: His6-MBP; chain copies: 2; dsDNA, one strand shown
# Outline: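 Binding is the reads-per-million enrichment of pull-down relative to input, pooled across replicates. For this, 0.4 µM His6-MBP-tagged mouse FoxP3 or FoxP1 fragment lacking the N-terminus, made in E. coli, was incubated with 0.1 µM Klenow-filled double-stranded degenerate DNA library for 30 min at room temperature in Tris pH 7.5 buffer with NaCl and MgCl2. Complexes bound to amylose resin were washed three times before proteinase K released the DNA for PCR barcoding and Illumina sequencing.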
row,Sequence,binding signal
1,GATGATTGTTCTCCCAGCTGATGAATTGTCGTCGTCGAGTAAACAAATTTTCCTAATCTTTCTGTTCAAGCGCCATCTAC,1.05 RPM ratio (pull-down/input)
2,GATGATTGTTCTCCCAGCTGATGAATTGTCAACATCGAGTAAACAAATTTTCCTAATCTTTCTGTTCAAGCGCCATCTAC,2.76 RPM ratio (pull-down/input)
3,GATGATTGTTCTCCCAGCTGATGAATTTTTTTGCTCGAGTAAACAAATTTTCCTAATCTTTCTGTTCAAGCGCCATCTAC,0.948 RPM ratio (pull-down/input)
4,GATGATTGTTCTCCCAGCTGATGAATTTTTTTCATCGAGTAAACAAATTTTCCTAATCTTTCTGTTCAAGCGCCATCTAC,1.02 RPM ratio (pull-down/input)
5,GATGATTGTTCTCCCAGCTGATGAATTAGTGTTGTCGAGTAAACAAATTTTCCTAATCTTTCTGTTCAAGCGCCATCTAC,2.53 RPM ratio (pull-down/input)
6,GATGATTGTTCTCCCAGCTGATGAATTTATCTCCTCGAGTAAACAAATTTTCCTAATCTTTCTGTTCAAGCGCCATCTAC,1.08 RPM ratio (pull-down/input)
7,GATGATTGTTCTCCCAGCTGATGAATTGAAAACATCGAGTAAACAAATTTTCCTAATCTTTCTGTTCAAGCGCCATCTAC,1.8 RPM ratio (pull-down/input)
8,GATGATTGTTCTCCCAGCTGATGAATTGCTCGAGTCGAGTAAACAAATTTTCCTAATCTTTCTGTTCAAGCGCCATCTAC,0.899 RPM ratio (pull-down/input)
9,GATGATTGTTCTCCCAGCTGATGAATTTTGATGGTCGAGTAAACAAATTTTCCTAATCTTTCTGTTCAAGCGCCATCTAC,1.04 RPM ratio (pull-down/input)
10,GATGATTGTTCTCCCAGCTGATGAATTGACGTAATCGAGTAAACAAATTTTCCTAATCTTTCTGTTCAAGCGCCATCTAC,1.75 RPM ratio (pull-down/input)
11,GATGATTGTTCTCCCAGCTGATGAATTGTGATCGTCGAGTAAACAAATTTTCCTAATCTTTCTGTTCAAGCGCCATCTAC,1.16 RPM ratio (pull-down/input)
12,GATGATTGTTCTCCCAGCTGATGAATTCTTATTTTCGAGTAAACAAATTTTCCTAATCTTTCTGTTCAAGCGCCATCTAC,2.25 RPM ratio (pull-down/input)
13,GATGATTGTTCTCCCAGCTGATGAATTTTCTAATTCGAGTAAACAAATTTTCCTAATCTTTCTGTTCAAGCGCCATCTAC,1.05 RPM ratio (pull-down/input)
14,GATGATTGTTCTCCCAGCTGATGAATTTCTGCATTCGAGTAAACAAATTTTCCTAATCTTTCTGTTCAAGCGCCATCTAC,1.35 RPM ratio (pull-down/input)
15,GATGATTGTTCTCCCAGCTGATGAATTAACGCTGTCGAGTAAACAAATTTTCCTAATCTTTCTGTTCAAGCGCCATCTAC,0.97 RPM ratio (pull-down/input)
16,GATGATTGTTCTCCCAGCTGATGAATTTTAGTAATCGAGTAAACAAATTTTCCTAATCTTTCTGTTCAAGCGCCATCTAC,1.75 RPM ratio (pull-down/input)
17,GATGATTGTTCTCCCAGCTGATGAATTTTTATATTCGAGTAAACAAATTTTCCTAATCTTTCTGTTCAAGCGCCATCTAC,1.1 RPM ratio (pull-down/input)
18,GATGATTGTTCTCCCAGCTGATGAATTTGGCAGCTCGAGTAAACAAATTTTCCTAATCTTTCTGTTCAAGCGCCATCTAC,0.875 RPM ratio (pull-down/input)
19,GATGATTGTTCTCCCAGCTGATGAATTTGTGTCGTCGAGTAAACAAATTTTCCTAATCTTTCTGTTCAAGCGCCATCTAC,1.23 RPM ratio (pull-down/input)
20,GATGATTGTTCTCCCAGCTGATGAATTGTTTTCCTCGAGTAAACAAATTTTCCTAATCTTTCTGTTCAAGCGCCATCTAC,2.36 RPM ratio (pull-down/input)
21,GATGATTGTTCTCCCAGCTGATGAATTCTTAGTATCGAGTAAACAAATTTTCCTAATCTTTCTGTTCAAGCGCCATCTAC,0.963 RPM ratio (pull-down/input)
22,GATGATTGTTCTCCCAGCTGATGAATTTAGTGTTTCGAGTAAACAAATTTTCCTAATCTTTCTGTTCAAGCGCCATCTAC,1.15 RPM ratio (pull-down/input)
23,GATGATTGTTCTCCCAGCTGATGAATTATTTTGTTCGAGTAAACAAATTTTCCTAATCTTTCTGTTCAAGCGCCATCTAC,1.32 RPM ratio (pull-down/input)

row,Sequence,binding signal
1,GATGATTGTTCTCCCAGCTGATGAATTCTCAGGGTCGAGTAAACAAATTTTCCTAATCTTTCTGTTCAAGCGCCATCTAC,0.745 RPM ratio (pull-down/input)
2,GATGATTGTTCTCCCAGCTGATGAATTGTTTACATCGAGTAAACAAATTTTCCTAATCTTTCTGTTCAAGCGCCATCTAC,2.91 RPM ratio (pull-down/input)
3,GATGATTGTTCTCCCAGCTGATGAATTCAACACATCGAGTAAACAAATTTTCCTAATCTTTCTGTTCAAGCGCCATCTAC,1.3 RPM ratio (pull-down/input)
4,GATGATTGTTCTCCCAGCTGATGAATTGTGCTGCTCGAGTAAACAAATTTTCCTAATCTTTCTGTTCAAGCGCCATCTAC,0.988 RPM ratio (pull-down/input)
5,GATGATTGTTCTCCCAGCTGATGAATTAGCGACCTCGAGTAAACAAATTTTCCTAATCTTTCTGTTCAAGCGCCATCTAC,0.762 RPM ratio (pull-down/input)
6,GATGATTGTTCTCCCAGCTGATGAATTTCCAATGTCGAGTAAACAAATTTTCCTAATCTTTCTGTTCAAGCGCCATCTAC,0.862 RPM ratio (pull-down/input)
7,GATGATTGTTCTCCCAGCTGATGAATTCTTTGATTCGAGTAAACAAATTTTCCTAATCTTTCTGTTCAAGCGCCATCTAC,0.885 RPM ratio (pull-down/input)
8,GATGATTGTTCTCCCAGCTGATGAATTCGATCATTCGAGTAAACAAATTTTCCTAATCTTTCTGTTCAAGCGCCATCTAC,0.949 RPM ratio (pull-down/input)
9,GATGATTGTTCTCCCAGCTGATGAATTTCGCAGGTCGAGTAAACAAATTTTCCTAATCTTTCTGTTCAAGCGCCATCTAC,0.789 RPM ratio (pull-down/input)
10,GATGATTGTTCTCCCAGCTGATGAATTGGGTATCTCGAGTAAACAAATTTTCCTAATCTTTCTGTTCAAGCGCCATCTAC,0.935 RPM ratio (pull-down/input)
11,GATGATTGTTCTCCCAGCTGATGAATTGTGTTATTCGAGTAAACAAATTTTCCTAATCTTTCTGTTCAAGCGCCATCTAC,2.18 RPM ratio (pull-down/input)
12,GATGATTGTTCTCCCAGCTGATGAATTATGTTCTTCGAGTAAACAAATTTTCCTAATCTTTCTGTTCAAGCGCCATCTAC,1.15 RPM ratio (pull-down/input)
13,GATGATTGTTCTCCCAGCTGATGAATTCCGCCTATCGAGTAAACAAATTTTCCTAATCTTTCTGTTCAAGCGCCATCTAC,0.791 RPM ratio (pull-down/input)
14,GATGATTGTTCTCCCAGCTGATGAATTTCATCTATCGAGTAAACAAATTTTCCTAATCTTTCTGTTCAAGCGCCATCTAC,0.877 RPM ratio (pull-down/input)
15,GATGATTGTTCTCCCAGCTGATGAATTGTATCAATCGAGTAAACAAATTTTCCTAATCTTTCTGTTCAAGCGCCATCTAC,1.25 RPM ratio (pull-down/input)
16,GATGATTGTTCTCCCAGCTGATGAATTTTGTGTGTCGAGTAAACAAATTTTCCTAATCTTTCTGTTCAAGCGCCATCTAC,1.48 RPM ratio (pull-down/input)
17,GATGATTGTTCTCCCAGCTGATGAATTATTATTATCGAGTAAACAAATTTTCCTAATCTTTCTGTTCAAGCGCCATCTAC,2.52 RPM ratio (pull-down/input)
18,GATGATTGTTCTCCCAGCTGATGAATTATTGAAATCGAGTAAACAAATTTTCCTAATCTTTCTGTTCAAGCGCCATCTAC,1.23 RPM ratio (pull-down/input)
19,GATGATTGTTCTCCCAGCTGATGAATTTCGTTATTCGAGTAAACAAATTTTCCTAATCTTTCTGTTCAAGCGCCATCTAC,1.01 RPM ratio (pull-down/input)
20,GATGATTGTTCTCCCAGCTGATGAATTACGATAGTCGAGTAAACAAATTTTCCTAATCTTTCTGTTCAAGCGCCATCTAC,1.01 RPM ratio (pull-down/input)
21,GATGATTGTTCTCCCAGCTGATGAATTCCGAGAGTCGAGTAAACAAATTTTCCTAATCTTTCTGTTCAAGCGCCATCTAC,0.749 RPM ratio (pull-down/input)
22,GATGATTGTTCTCCCAGCTGATGAATTTCTTGTTTCGAGTAAACAAATTTTCCTAATCTTTCTGTTCAAGCGCCATCTAC,1.14 RPM ratio (pull-down/input)
